{
  "source": "the supplement of paper PMC8728848",
  "binders": {"B1": {"name": "Banana lectin (Musa acuminata) (protein)", "chain": "MNGAIKVGAWGGNGGSAFDMGPAYRIISVKIFSGDVVDGVDVTFTYYGKTETRHYGGSGGTPHEIVLQEGEYLVGMAGEVANYTGAVVLGKLGFSTNKKAYGPFGNTGGTPFSLPIAAGKISGFFGRGGKFLDAIGVYLEPLEHHHHHH"}},
  "assay_in_all_cases": "glycan array binding signal (z-score within array); higher = stronger binding",
  "details_in_all_cases": "glycan notation: IUPAC condensed, linker removed; mutation: H84T",
  "key": {"[1]": {"target": "Fuc(a1-2)Gal(b1-3)GlcNAc", "summary_of_the_method": "(§1)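 The Consortium for Functional Glycomics database supplied 3228 glycan arrays, of which those lacking an available protein sequence were dropped. The binding signal, a within-array Z-score, was averaged across arrays of the same protein sequence and across linkers. Negative scores can be read as non-binding.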"}, "[2]": {"target": "Fuc(a1-2)Gal(b1-3)GlcNAc(b1-2)Man(a1-3)[Fuc(a1-2)Gal(b1-3)GlcNAc(b1-2)Man(a1-6)]Man(b1-4)GlcNAc(b1-4)[Fuc(a1-6)]GlcNAc", "summary_of_the_method": "as §1"}, "[3]": {"target": "Fuc(a1-2)Gal(b1-4)GlcNAc(b1-3)Gal(b1-4)GlcNAc(b1-2)Man(a1-3)[Fuc(a1-2)Gal(b1-4)GlcNAc(b1-3)Gal(b1-4)GlcNAc(b1-2)Man(a1-6)]Man(b1-4)GlcNAc(b1-4)GlcNAc", "summary_of_the_method": "as §1"}, "[4]": {"target": "Fuc(a1-2)Gal(b1-4)[Fuc(a1-3)]GlcNAc(b1-3)[Neu5Ac(a2-6)Gal(b1-4)GlcNAc(b1-6)]Gal(b1-4)Glc", "summary_of_the_method": "as §1"}, "[5]": {"target": "Fuc(a1-2)[GalNAc(a1-3)]Gal(b1-3)GalNAc(b1-3)Gal(a1-4)Gal(b1-4)Glc", "summary_of_the_method": "as §1"}, "[6]": {"target": "Fuc(a1-3)GlcNAc", "summary_of_the_method": "as §1"}, "[7]": {"target": "Fuc(b1-3)GlcNAc", "summary_of_the_method": "as §1"}, "[8]": {"target": "Gal(a1-3)Gal(b1-3)[Fuc(a1-4)]GlcNAc(b1-2)Man(a1-3)[Gal(a1-3)Gal(b1-3)[Fuc(a1-4)]GlcNAc(b1-2)Man(a1-6)]Man(b1-4)GlcNAc(b1-4)GlcNAc", "summary_of_the_method": "as §1"}, "[9]": {"target": "Gal(b1-3)GlcNAc(b1-6)GalNAc", "summary_of_the_method": "as §1"}, "[10]": {"target": "Gal(b1-3)[Neu5Ac(a2-6)]GalNAc", "summary_of_the_method": "as §1"}, "[11]": {"target": "Gal(b1-4)GlcNAc(b1-2)[Gal(b1-4)GlcNAc(b1-6)]Man(a1-6)[GlcNAc(b1-4)][Gal(b1-4)GlcNAc(b1-2)Man(a1-3)]Man(b1-4)GlcNAc(b1-4)GlcNAc", "summary_of_the_method": "as §1"}, "[12]": {"target": "Gal(b1-4)GlcNAc(b1-6)Gal(b1-4)GlcNAc", "summary_of_the_method": "as §1"}, "[13]": {"target": "Gal3S(b1-4)[Fuc(a1-3)]GlcNAc6S", "summary_of_the_method": "as §1"}, "[14]": {"target": "GlcNAc(a1-4)Gal(b1-4)GalNAc", "summary_of_the_method": "as §1"}, "[15]": {"target": "GlcNAc(b1-3)Gal(b1-4)GlcNAc(b1-3)Gal(b1-4)GlcNAc(b1-3)Gal(b1-4)GlcNAc(b1-2)Man(a1-3)[GlcNAc(b1-3)Gal(b1-4)GlcNAc(b1-3)Gal(b1-4)GlcNAc(b1-3)Gal(b1-4)GlcNAc(b1-2)Man(a1-6)]Man(b1-4)GlcNAc(b1-4)[Fuc(a1-6)]GlcNAc", "summary_of_the_method": "as §1"}, "[16]": {"target": "GlcNAc6S(b1-3)Gal(b1-4)GlcNAc", "summary_of_the_method": "as §1"}, "[17]": {"target": "Kdn(a2-3)Gal(b1-4)GlcNAc", "summary_of_the_method": "as §1"}, "[18]": {"target": "Man(a1-2)Man(a1-2)Man(a1-6)[Man(a1-3)]Man", "summary_of_the_method": "as §1"}, "[19]": {"target": "Man(a1-2)Man(a1-3)[Man(a1-2)Man(a1-6)]Man", "summary_of_the_method": "as §1"}, "[20]": {"target": "Man(a1-2)Man(a1-3)[Man(a1-2)Man(a1-6)]Man(a1-6)[Man(a1-2)Man(a1-2)Man(a1-3)]Man", "summary_of_the_method": "as §1"}, "[21]": {"target": "Man(a1-2)Man(a1-3)[Man(a1-2)Man(a1-6)]Man(a1-6)[Man(a1-2)Man(a1-2)Man(a1-3)]Man(b1-4)GlcNAc(b1-4)GlcNAc", "summary_of_the_method": "as §1"}, "[22]": {"target": "Man(a1-2)Man(a1-3)[Man(a1-6)]Man(a1-6)[Man(a1-2)Man(a1-3)]Man(b1-4)GlcNAc(b1-4)GlcNAc", "summary_of_the_method": "as §1"}, "[23]": {"target": "Man(a1-2)Man(a1-6)[Man(a1-3)]Man(a1-6)[Man(a1-2)Man(a1-2)Man(a1-3)]Man", "summary_of_the_method": "as §1"}, "[24]": {"target": "Man(a1-2)Man(a1-6)[Man(a1-3)]Man(a1-6)[Man(a1-2)Man(a1-2)Man(a1-3)]Man(b1-4)GlcNAc(b1-4)GlcNAc", "summary_of_the_method": "as §1"}, "[25]": {"target": "Man(a1-3)[Man(a1-6)]Man", "summary_of_the_method": "as §1"}, "[26]": {"target": "Man(a1-3)[Man(a1-6)]Man(a1-6)[Man(a1-2)Man(a1-3)]Man(b1-4)GlcNAc(b1-4)GlcNAc", "summary_of_the_method": "as §1"}, "[27]": {"target": "Man(a1-3)[Man(a1-6)]Man(a1-6)[Man(a1-3)]Man(b1-4)GlcNAc(b1-4)GlcNAc", "summary_of_the_method": "as §1"}, "[28]": {"target": "Man(a1-3)[Man(a1-6)]Man(b1-4)GlcNAc(b1-4)GlcNAc", "summary_of_the_method": "as §1"}, "[29]": {"target": "Man(a1-3)[Man(a1-6)]Man(b1-4)GlcNAc(b1-4)[Fuc(a1-6)]GlcNAc", "summary_of_the_method": "as §1"}, "[30]": {"target": "Neu5Ac(a2-3)Gal", "summary_of_the_method": "as §1"}, "[31]": {"target": "Neu5Ac(a2-3)Gal(b1-4)GlcNAc(b1-2)Man", "summary_of_the_method": "as §1"}, "[32]": {"target": "Neu5Ac(a2-3)Gal(b1-4)GlcNAc(b1-2)Man(a1-3)[Neu5Ac(a2-3)Gal(b1-4)GlcNAc(b1-2)Man(a1-6)]Man(b1-4)GlcNAc(b1-4)GlcNAc", "summary_of_the_method": "as §1"}, "[33]": {"target": "Neu5Ac(a2-3)Gal(b1-4)GlcNAc(b1-3)Gal(b1-3)GlcNAc", "summary_of_the_method": "as §1"}, "[34]": {"target": "Neu5Ac(a2-3)Gal(b1-4)GlcNAc(b1-3)Gal(b1-4)GlcNAc(b1-3)[Neu5Ac(a2-3)Gal(b1-4)GlcNAc(b1-3)Gal(b1-4)GlcNAc(b1-6)]GalNAc", "summary_of_the_method": "as §1"}, "[35]": {"target": "Neu5Ac(a2-3)Gal(b1-4)GlcNAc(b1-3)Gal(b1-4)[Fuc(a1-3)]GlcNAc", "summary_of_the_method": "as §1"}, "[36]": {"target": "Neu5Ac(a2-3)Gal(b1-4)[Fuc(a1-3)]GlcNAc", "summary_of_the_method": "as §1"}, "[37]": {"target": "Neu5Ac(a2-3)Gal(b1-4)[Fuc(a1-3)]GlcNAc(b1-6)[Gal(b1-3)]GalNAc", "summary_of_the_method": "as §1"}, "[38]": {"target": "Neu5Ac(a2-6)Gal(b1-4)GlcNAc(b1-2)Man(a1-3)[Man(a1-6)]Man(b1-4)GlcNAc(b1-4)GlcNAc", "summary_of_the_method": "as §1"}, "[39]": {"target": "Neu5Ac(a2-6)Gal(b1-4)GlcNAc(b1-2)[Neu5Ac(a2-6)Gal(b1-4)GlcNAc(b1-4)]Man(a1-3)[GlcNAc(b1-4)][Neu5Ac(a2-6)Gal(b1-4)GlcNAc(b1-4)Man(a1-6)]Man(b1-4)GlcNAc(b1-4)GlcNAc", "summary_of_the_method": "as §1"}, "[40]": {"target": "Neu5Ac(b2-6)Gal(b1-4)GlcNAc", "summary_of_the_method": "as §1"}, "[41]": {"target": "Neu5Gc(a2-8)Neu5Gc(a2-3)Gal(b1-4)GlcNAc", "summary_of_the_method": "as §1"}},
  "note": "Only a selection was taken, and the strongest signals are over-represented in it overall.",
  "data": [
    {"binder": "B1", "values": [
      {"measurement": "glycan array binding signal (z-score)", "setting": "[1]", "result": -0.164},
      {"measurement": "glycan array binding signal (z-score)", "setting": "[2]", "result": -0.026},
      {"measurement": "glycan array binding signal (z-score)", "setting": "[3]", "result": -0.09},
      {"measurement": "glycan array binding signal (z-score)", "setting": "[4]", "result": -0.193},
      {"measurement": "glycan array binding signal (z-score)", "setting": "[5]", "result": -0.165},
      {"measurement": "glycan array binding signal (z-score)", "setting": "[6]", "result": -0.218},
      {"measurement": "glycan array binding signal (z-score)", "setting": "[7]", "result": -0.189},
      {"measurement": "glycan array binding signal (z-score)", "setting": "[8]", "result": 0.562},
      {"measurement": "glycan array binding signal (z-score)", "setting": "[9]", "result": -0.155},
      {"measurement": "glycan array binding signal (z-score)", "setting": "[10]", "result": -0.154},
      {"measurement": "glycan array binding signal (z-score)", "setting": "[11]", "result": -0.098},
      {"measurement": "glycan array binding signal (z-score)", "setting": "[12]", "result": -0.206},
      {"measurement": "glycan array binding signal (z-score)", "setting": "[13]", "result": -0.177},
      {"measurement": "glycan array binding signal (z-score)", "setting": "[14]", "result": -0.184},
      {"measurement": "glycan array binding signal (z-score)", "setting": "[15]", "result": -0.082},
      {"measurement": "glycan array binding signal (z-score)", "setting": "[16]", "result": -0.199},
      {"measurement": "glycan array binding signal (z-score)", "setting": "[17]", "result": -0.189},
      {"measurement": "glycan array binding signal (z-score)", "setting": "[18]", "result": 8.2},
      {"measurement": "glycan array binding signal (z-score)", "setting": "[19]", "result": 2.21},
      {"measurement": "glycan array binding signal (z-score)", "setting": "[20]", "result": 7.07},
      {"measurement": "glycan array binding signal (z-score)", "setting": "[21]", "result": 5.46},
      {"measurement": "glycan array binding signal (z-score)", "setting": "[22]", "result": 4.86},
      {"measurement": "glycan array binding signal (z-score)", "setting": "[23]", "result": 5.72},
      {"measurement": "glycan array binding signal (z-score)", "setting": "[24]", "result": 10.1},
      {"measurement": "glycan array binding signal (z-score)", "setting": "[25]", "result": 6.01},
      {"measurement": "glycan array binding signal (z-score)", "setting": "[26]", "result": 11.3},
      {"measurement": "glycan array binding signal (z-score)", "setting": "[27]", "result": 5.96},
      {"measurement": "glycan array binding signal (z-score)", "setting": "[28]", "result": 4.6},
      {"measurement": "glycan array binding signal (z-score)", "setting": "[29]", "result": 1.98},
      {"measurement": "glycan array binding signal (z-score)", "setting": "[30]", "result": -0.212},
      {"measurement": "glycan array binding signal (z-score)", "setting": "[31]", "result": -0.188},
      {"measurement": "glycan array binding signal (z-score)", "setting": "[32]", "result": -0.182},
      {"measurement": "glycan array binding signal (z-score)", "setting": "[33]", "result": -0.175},
      {"measurement": "glycan array binding signal (z-score)", "setting": "[34]", "result": -0.109},
      {"measurement": "glycan array binding signal (z-score)", "setting": "[35]", "result": -0.179},
      {"measurement": "glycan array binding signal (z-score)", "setting": "[36]", "result": -0.19},
      {"measurement": "glycan array binding signal (z-score)", "setting": "[37]", "result": -0.16},
      {"measurement": "glycan array binding signal (z-score)", "setting": "[38]", "result": 0.399},
      {"measurement": "glycan array binding signal (z-score)", "setting": "[39]", "result": -0.177},
      {"measurement": "glycan array binding signal (z-score)", "setting": "[40]", "result": -0.184},
      {"measurement": "glycan array binding signal (z-score)", "setting": "[41]", "result": -0.162}
    ]}
  ]
}
